A selection: hits, their analogues and other compounds. The true share with any hit is near 2.4%.
D2 ag-1 – activates the human D2 dopamine receptor; DiscoveRx PathHunter D2 beta-arrestin, luminescence, 90 min; 100% = 57 uM dopamine signal; activation, % (concentration not given with the values); P14416; 0.084% of 360,000 active; AID 624465; in the data active means activation above about 40%; inconclusive means between about 15% and that limit
Target sequence (P14416 whole entry, looked up): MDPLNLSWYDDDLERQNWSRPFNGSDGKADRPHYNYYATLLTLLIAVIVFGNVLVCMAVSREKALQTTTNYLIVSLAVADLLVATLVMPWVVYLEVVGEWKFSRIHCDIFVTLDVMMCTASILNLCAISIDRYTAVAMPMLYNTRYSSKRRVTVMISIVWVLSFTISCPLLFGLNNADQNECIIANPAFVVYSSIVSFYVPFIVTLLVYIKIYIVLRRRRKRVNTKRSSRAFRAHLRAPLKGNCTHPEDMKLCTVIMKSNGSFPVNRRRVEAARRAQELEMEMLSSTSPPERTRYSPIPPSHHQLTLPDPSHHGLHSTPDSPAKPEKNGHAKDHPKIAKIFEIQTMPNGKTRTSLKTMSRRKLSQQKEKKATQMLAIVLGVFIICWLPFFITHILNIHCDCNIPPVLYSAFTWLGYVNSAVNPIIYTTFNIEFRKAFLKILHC
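Agonist mode: compounds alone added to overnight-plated D2 PathHunter cells for 90 min at 37 C, with 57 uM final dopamine (EC100) defining full response. Beta-arrestin recruitment detected by chemiluminescent reagent, read after 1 h at ambient temperature.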
D2 PAM-1 – potentiates the human D2 dopamine receptor allosterically; P14416; DiscoveRx D2 beta-arrestin cells, luminescence, 90 min; 100% = 57 uM dopamine signal; potentiation, % (concentration not given with the values); 0.23% of 360,000 active; in the data active means potentiation above about 50%; inconclusive means mostly about 30% to 49%
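PathHunter D2 cells, attached overnight at 37 deg C, received compound in DMSO plus dopamine at EC20 (50 nM final) for 90 min at 37 deg C. Beta-arrestin recruitment was read as luminescence after 1 h with detection reagent at ambient temperature.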
D2 PAM-2 – D2 dopamine receptor (human) potentiation; AID 485347; HEK293 T-REx D2, calcium flux, EC20 dopamine potentiation; potentiation, % at 10 µM; P14416; 0.34% of 340,000 active;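 active means potentiation over 3 SD above the plate norm, cut at about 30% in these data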; further: 0% is about no effect
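Cells plated with tetracycline inducer and held overnight at 30 C; calcium dye loaded 30–90 min at room temperature; baseline taken, compound added and read 180 s; EC20 dopamine then added and read 180 s.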
D2 antag – antagonists of human D2 dopamine receptor. inhibition, % at 10 µM. P14416. HEK293 TREx D2 cells, calcium flux, dopamine EC80. 2% of 340,000 active; in the data active means inhibition above about 30%; inactive means below that, where a call was filed; further: 0% is about no effect
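Overnight-induced (tetracycline, 30 C) HEK293 T-REx cells carrying force-coupled D2 receive a no-wash calcium dye, then compound, then EC80 dopamine at 180 s; signals are read kinetically throughout.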
D2 ag-2 – agonists of human D2 dopamine receptor. activation, % at 2 µM. P14416. HEK293 T-REx D2 cells, calcium flux agonist mode. AID 485358. 0.53% of 340,000 active;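 active means activation over 3 SD above normal in the single-dose calcium agonist read, cut at about 30% in these data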; further: 0% is about no effect
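Calcium-flux readout, 1 cycle/sec over 180 s following compound pin transfer, in inducible HEK293 Trex D2 cells (force-coupled); dopamine controls included. Positive calcium responses during this window marked compounds as potential agonists.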
* = called active by the depositor; ? = inconclusive; nt = not tested or not shown.

SMILES	D2 ag-1	D2 PAM-1	D2 PAM-2	D2 antag	D2 ag-2
COc1ccc(-c2nnc(SCC(=O)c3[nH]c(C)c(C(C)=O)c3C)o2)cc1	1	-4	38*	-8	0
CC1CCC2(CC1)NC(=O)N(CC(=O)Nc1sc3c(c1C(N)=O)CCC3)C2=O (centres undefined)	5	-8	-1	38*	1
COc1ccc(S(=O)(=O)N(C)C)cc1NC(=O)CSC(C)C(=O)Nc1cc(C)on1 (centres undefined)	-2	-15	-27	72*	0
COCCCN(C(=O)Cc1coc2cc(C)c(C)cc12)c1c(N)n(Cc2ccccc2)c(=O)[nH]c1=O	-1	-2	5	48*	0
S=C(Nc1ccccc1Cl)NC1CCC(NC(=S)Nc2ccccc2Cl)CC1 (centres undefined)	2	-23	5	nt	nt
CC(C)Sc1n[nH]c2nc3c(c(=O)n12)C1(CCCC1)Cc1ccccc1-3	nt	nt	-5	55*	0
NC(=O)[C@@H]1CC2(CC(c3cccc(NC(=O)CC(c4ccccc4)c4ccccc4)c3)=NO2)CN1C(=O)c1ccc(Cl)cc1 (some centres undefined)	2	13	13	1	0
NCc1ccccc1	4	-6	15	-2	-1
Cn1nnc2cc(C(=O)Nc3ccccc3)ccc21	-3	-2	11	13	1
O=C(NCc1ccccc1)c1onc(CSc2ccccc2)c1C(=O)NCC1CC1	-6	-10	-9	39*	3
Cc1ccc(S(=O)(=O)N2CCCCC2)cc1NC(=O)COC(=O)c1c(F)cccc1F	-5	12	31*	6	-1
CS(=O)(=O)Nc1ccc2c3c(cccc13)CC2	-3	-15	-2	14	0
COc1ccc(NC(=O)CN(C)C(=O)c2cc(S(=O)(=O)N(C)C)ccc2N2CCCC2)cc1	0	3	8	38*	1
Cn1nc(C(F)(F)F)c2cc(C(=O)Nc3ccc(F)c(Cl)c3)sc21	-1	-12	-26	-18	0
Cn1c(=O)c2sccc2n2c(CCCC(=O)Nc3ccc(F)cc3F)nnc12	-2	-11	32*	4	1
CCCCCCc1cc2cc(-c3nnc(-c4ccccc4O)o3)c(=O)oc2cc1O	6	2	-6	19	39*
COc1ccc(NC(=O)C2CCC(C(C)(C)C)CC2)cc1S(=O)(=O)N1CCCCC1 (centres undefined)	-2	3	-10	6	-1
CCCCN1C(=O)C(CC(=O)NC2CCCCC2)CC(C(=O)N(CC)CC)=C1C (centres undefined)	-10	-3	nt	nt	nt
CN(C1CCCCC1)S(=O)(=O)c1cccc2nsnc12	-4	-4	-6	32*	-1
CS(=O)(=O)N(CC(=O)NCc1ccccc1)C1CCCCC1	-4	-3	-8	37*	0
COc1ccccc1NC(=O)CCS(=O)(=O)c1ccc2c(c1)oc(=O)n2C	-4	-4	-1	31*	0
CCOC(=O)N1CCN(Cc2c(NC(=O)c3ccco3)sc(C)c2C)CC1	4	-4	nt	7	0
Cc1ccc(S(=O)(=O)CCC(=O)OCc2nc(N)nc(Nc3ccccc3C)n2)cc1	-2	?	21	-2	0
CCN1CCN(CCCOc2ccccc2-c2ccccc2)CC1	0	-22	5	-7	-2
C#CCNc1c2c(nc3nnnn13)CCCC2	-1	-4	12	14	0
SMILES	D2 ag-1	D2 PAM-1	D2 PAM-2	D2 antag	D2 ag-2
CCOc1ccc(NC(=O)CN(C)C(=O)CN2C(=O)c3ccc([N+](=O)[O-])cc3C2=O)cc1OCC	6	57*	6	-20	-1
C/C(=N\NC(=O)c1ccccn1)c1ccc(C(=O)O)s1	nt	nt	-7	59*	-1
Cc1nc2sc(C(c3ccccc3)N3CCN(C)CC3)c(O)n2n1 (centres undefined)	0	-5	0	47*	-1
COc1ccc(CCC(=O)NNC(=O)Nc2cc(Cl)ccc2C)cc1	-8	-12	-1	33*	0
O=C(Cn1c(=O)c2cccn2c2cccnc21)NCCCN1CCN(c2ccc(F)cc2)CC1	1	-54	-27	54*	20
Cc1cc(C)cc(NC(=O)Nc2ccc(-n3ccc(C(F)(F)F)n3)cc2)c1	5	-7	-13	11	2
O=C(NC1CCN(Cc2ccccc2)CC1)C1CCN(S(=O)(=O)c2ccc(Cl)cc2)CC1	-6	-17	-14	33*	1
CC(=O)O[C@]1(C(C)=O)CC[C@H]2[C@@H]3C=C(Cl)C4=CC(=O)CC[C@]4(C)[C@H]3CC[C@@]21C	-4	-3	8	-5	1
Clc1ccc(OCc2nnc(-c3ccccc3Br)o2)cc1	-1	0	-1	36*	0
Cc1onc(-c2ccccc2)c1C(=O)Nc1nnc(COc2ccc(Cl)cc2)s1	0	?	nt	39*	1
Cc1cc(C)n(C(=O)CN2C(=O)c3ccccc3C2=O)n1	-1	-6	-2	3	-1
O=C(OCC(=O)N1CCN(C(=O)c2ccco2)CC1)c1ccccc1C(=O)c1ccccc1	-1	-5	11	6	0
N/C(=N\c1nc2c(c(=O)[nH]1)CCCC2)Nc1ccccc1	0	11	8	-4	0
COc1ccc(NC(=O)c2c3c(nc4ccccc24)CCC3)cc1S(=O)(=O)N1CCOCC1	-4	13	-15	5	33*
CCOC(=O)C1=C(C)n2c(s/c(=C3\C(=O)Nc4ccccc43)c2=O)=NC1c1ccc(OC)cc1 (centres undefined)	-3	-37	8	40*	0
COc1ccc(C(=O)CSc2nc3cccnc3n2C)cc1	-3	1	11	-14	0
COc1cccc(C(=O)NCC(=O)N/N=C/c2cccc(OC(=O)c3ccc([N+](=O)[O-])cc3)c2)c1	4	4	nt	nt	nt
CCc1nn(C(C)C(=O)NC2CCCCCC2)c(=O)c2cc3occc3n12 (centres undefined)	-5	-6	2	1	1
CCOc1ccccc1C(=O)NC(C(=O)Nc1cccc(S(N)(=O)=O)c1)C(C)C (centres undefined)	-2	-16	-4	33*	0
COc1cc(-c2cc(=O)c3c(O)c(OC)c(OC)c(O)c3o2)ccc1O	9	88*	17	0	0
Cc1ccc(S(=O)(=O)/N=C2/NC(=O)/C(=C\c3ccco3)S2)cc1	-4	5	16	9	-1
O=C1C(NS(=O)(=O)c2cccs2)=C(N2CCOCC2)C(=O)c2ccccc21	-6	-20	3	38*	0
c1ccc(-n2ncc3c(NC4CCCCCC4)ncnc32)cc1	-3	-3	-2	46*	0
Clc1ccc(CN2C3=NCCCN3c3ccccc32)cc1	-10	-6	6	3	1
COc1cccc(S(=O)(=O)Nc2cccc(C(=O)N3CCCC3)c2)c1	6	-5	-1	-3	0
O=C(NCCC(=O)N1CCC2(CC1)NCCc1[nH]cnc12)c1ccc(Br)cc1	-1	-5	0	32*	1
COc1ccccc1NC(=O)Nc1nc(CC(=O)Nc2cccc(F)c2)cs1	7	-13	19	-20	-1
COc1ccc(/C=N/NC(=O)c2ccc(O)cc2O)cc1CSc1ccccn1	0	-1	-15	19	39*

Source: PubChem
